Hit rate of the full screen: of about 370,000 compounds, about 4,100 (1.1%) were called active. The sample holds actives, similar compounds and a random draw of the others, so the mix is not that of the screen. Unmarked numbers belong to inactive results.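 The calls were made as follows: active = inhibition above the mean over all tested compounds plus 3 SD (cut at about 3.6% in these data); inactive = the rest.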
Test: relief of DAX-1 repression of SF-1 activity – cell-based, luminescence, SF-1 (NR5A1), full-length DAX-1, primary screen (AID 652010);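 also: 0% = DAX-1 cells with DMSO and 100% = cells lacking DAX-1 with DMSO; higher inhibition means more luminescence from relief of DAX-1 repression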
Conditions: HEK293T StAR-luciferase reporter, SF-1/DAX-1 repression relief; at 6.8 µM; hits give high values
With `O=C(CCCN1C(=O)C2C3C=CC(C3)C2C1=O)N1CCN(c2ccccc2)CC1` (stereo not drawn) the inhibition was -0.34%.
For `Cc1cc(C)nc(Nc2n[nH]c(-c3ccccc3N)n2)n1`, the inhibition was 4.12% (active).
Compound `O=C(N/N=C/c1ccsc1)c1cc(O)cc(O)c1` has an inhibition of -0.09%.
Compound `O=C(Nc1ccccc1C(=O)N1CCOCC1)c1ccc(Cl)cc1` has an inhibition of -0.37%.
`CCOC(=O)[C@]12CCCC=C1N(CCCOC)C(=O)[C@@H]2CC(=O)N1CCOCC1` showed an inhibition of -0.49%.
Compound `COC(=O)[C@]12C[C@H](CC(=O)NCc3cccc4ccccc34)C(=O)N(CCc3ccc(OC)c(OC)c3)C1=C[C@H](C1CCCC1)O[C@@H]2C` has an inhibition of -1.59%.
`CC(C)Cc1cc(C(=O)Nc2cc(Br)ccc2O)no1` showed an inhibition of 1.06%.
With `Cc1ccc(N/N=C2\COC(C)(C)CC2=O)cc1` the inhibition was -0.09%.
For `O=C(Nc1ccc([N+](=O)[O-])cc1)OCCc1ccccn1`, the inhibition was -0.01%.
With `COc1ccc(CNC(=O)COc2ccccc2C(=O)c2cnn(-c3ccccc3)c2)cc1OC` the inhibition was 4% (active).
With `COc1cccc(-c2nc3cc(C)ccc3o2)c1` the inhibition was 4.5% (active).
`CC(=O)Nc1ccc(OC[C@@H](O)CN2CCC(C(O)(c3ccccc3)c3ccccc3)CC2)cc1` showed an inhibition of 0.02%.
`COc1cccc(/C=C2\CC3(OC(C)=O)CCCN2C3)c1` (stereo not drawn) gave an inhibition of 1.86%.
With `Cc1ccc(C(=O)Nc2ccn(C)n2)cc1` the inhibition was 4.06% (active).
`COc1ccccc1N(C)S(=O)(=O)c1ccc(C(=O)NC2CCCCCC2)cc1` showed an inhibition of -0.26%.
With `COc1cc(OC)c(C(=O)NNC(=O)c2ccc(NS(=O)(=O)c3cccs3)cc2)cc1OC` the inhibition was 4.51% (active).
Compound `Cc1ccccc1OCCC(=O)OCC(=O)NCCc1ccc(S(N)(=O)=O)cc1` has an inhibition of 2.36%.
With `Cc1ccc(CN2CCC(N3CCC(C(=O)NCC4CCCO4)CC3)CC2)o1` (stereo not drawn) the inhibition was 0.9%.
Work on `O=C1Nc2ccccc2OC1CC(=O)N1CCCCCCC1` (stereo not drawn) yielded an inhibition of -0.39%.
Work on `O=C(CN1CCC(NC(=O)NCc2ccccc2)CC1)Nc1ccc2c(c1)OCCO2` yielded an inhibition of -0.91%.
Compound `CCC(=O)Nc1ccc2c(c1)C(=O)N(C)[C@H]1CC[C@H](CC(=O)NCCOC)O[C@@H]1CO2` has an inhibition of 0.92%.
In the case of `Nc1nonc1-n1nnc(C(=O)N/N=C/c2ccc(Cl)cc2)c1-c1ccc2c(c1)OCO2`, the inhibition is reported as 0.01%.
Work on `O=[N+]([O-])c1ccc2c(c1)C(O)n1nc(-c3ccccc3)nc1S2` (stereo not drawn) yielded an inhibition of -0.33%.
With `Cc1ccc(NC(=O)c2cnc(SCC(=O)NCC3CCCO3)n(C)c2=O)cc1` (stereo not drawn) the inhibition was 3.81% (active).
Work on `COc1ccnc(C(=O)N2CCC(Oc3cccnc3)CC2)c1` yielded an inhibition of -0.42%.
`Cn1c(SCC(=O)c2cccs2)nnc1-c1ccco1` showed an inhibition of 0.71%.
Work on `O=C1C(=O)N(c2ccccc2)C(c2ccccc2)C1c1ccccc1` (stereo not drawn) yielded an inhibition of -0.52%.
Compound `C=CCN1C(=O)[C@@H](CC(=O)NCCCOCCCC)[C@]2(C(=O)OCC)CCCCC/C=C/12` has an inhibition of 0.1%.
Compound `Cc1ccc(NC(=O)c2oc3ccccc3c2C)c([N+](=O)[O-])c1` has an inhibition of 0.06%.
In the case of `O=C(CSc1cccc[n+]1[O-])c1ccc(-c2ccccc2)cc1`, the inhibition is reported as 6.13% (active).
In the case of `COc1ccc(-c2ccc(CN3C(CC(C)C)C(=O)N(Cc4cn(CC5CCCCC5)nn4)CCS3(=O)=O)cc2)cn1` (stereo not drawn), the inhibition is reported as 3.92% (active).
In the case of `CC(=O)N1CCCN(C2=Nc3ccccc3Sc3ccccc32)CC1`, the inhibition is reported as -0.16%.
Compound `COc1ccc(-n2c(COc3ccccc3)nnc2SCC(=O)Nc2ccc3c(c2)OCO3)cc1` has an inhibition of -0.36%.
With `CC(C)C[C@H]1CN([C@@H](CC(C)C)CN2CCC[C@@H]2CN2C(=O)C(=O)NC[C@@H]2Cc2ccccc2)C(=O)C(=O)N1CCc1ccccc1` the inhibition was -1.31%.
For `O=C(c1ccco1)N1CCN(C(=O)c2cc(-c3ccccc3F)no2)CC1`, the inhibition was 0.38%.
Work on `O=C(O)c1ccc2c(=O)n3c(nc2c1)/C(=C/c1ccc(OC(F)F)cc1OC(F)F)CC3` yielded an inhibition of 0.3%.
In the case of `Clc1ccc(-c2cc(-c3ccccn3)on2)c(Cl)c1`, the inhibition is reported as 3.68% (active).
`Cc1ccc2nc(-c3cccnc3)c(NC3CCCC3)n2c1` showed an inhibition of -0.53%.
For `O=C(c1cc(-c2ccccc2O)on1)N1CCCC1`, the inhibition was 6.48% (active).
For `COc1ccc(C(=O)OCCN2CCN(C3CN(Cc4cn(Cc5ccccc5F)nn4)S(=O)(=O)C3)CC2)cc1OC` (stereo not drawn), the inhibition was -2.65%.
With `COc1ccccc1OCc1nc2ccccc2s1` the inhibition was 4.19% (active).
`COc1ccc(C(=O)COC(=O)c2nn(C)c(=O)c3ccccc23)c(OC)c1` gave an inhibition of 1.33%.
`COc1cccc(C(=O)Nc2ccc3nc4n(c(=O)c3c2)CCCCC4)c1` showed an inhibition of -0.05%.
`CNC(=S)N1N=C(c2ccccc2)CC1c1ccc(Br)cc1` (stereo not drawn) gave an inhibition of -0.46%.
In the case of `O=c1c2c(nc3n1CCCCC3)sc1c(O)cccc12`, the inhibition is reported as 4.81% (active).
Work on `CCCNC(=O)Nc1ccc2c(c1)C(=O)N(C)[C@H]1CC[C@H](CC(=O)NCC3CCCCC3)O[C@@H]1CO2` yielded an inhibition of -0.63%.
Work on `NN=C(NN=Cc1ccccc1)c1ccccc1` yielded an inhibition of 0.41%.
For `COc1ccc(-c2cc(-c3nnc(SCC(=O)Nc4cccc5ccccc45)n3N)[nH]n2)cc1`, the inhibition was -0.22%.
With `COC(=O)c1cc(S(=O)(=O)N2CCN(c3ccccc3C)CC2)cn1C` the inhibition was -1.02%.
With `COc1ccc(C=C(C#N)C#N)c(CSc2ccccn2)c1` the inhibition was -0.31%.
For `COc1ccccc1Cc1c(-c2ccc(F)cc2)nc2ccc(C)cn12`, the inhibition was 4.57% (active).
With `CC[C@@H](CCC(=O)N(c1ccccc1)c1ccccc1)C1CC1` the inhibition was -1.2%.
With `Cc1ccc(NC(=O)c2csc3c2CCCC3)cc1` the inhibition was 4.28% (active).
`COc1ccc(C(=O)N2CCCN(C)CC2)c(OC)c1` showed an inhibition of 0.26%.
Compound `COc1cc(/C=C/C(=O)Nc2ccc(OC)c(S(=O)(=O)N3CCOCC3)c2)ccc1OCC#N` has an inhibition of -2.07%.
Compound `Cc1cc(NS(=O)(=O)c2ccc(NC(=O)CSc3nnc(SCc4ccc(F)cc4)s3)cc2)nc(C)n1` has an inhibition of -0.01%.
With `Cc1cccc(N(CC(=O)Nc2ccc(-c3nc4ccc(C)cc4s3)cc2)S(C)(=O)=O)c1` the inhibition was 1.57%.
`CCc1c(-c2ccccc2OC)ncn1CCc1ccccc1OC` gave an inhibition of -2.14%.
In the case of `COCCCNC(=O)COc1cc(C)c(Cl)c(C)c1`, the inhibition is reported as -0.64%.
With `C#CCCN([C@H](C(=O)OC)C(C)C)S(=O)(=O)c1ccc(F)cc1Br` the inhibition was -0.77%.
With `CCOc1ccc(NC(=O)COc2ccc(S(=O)(=O)N3CCCC3)cc2)cc1` the inhibition was -0.61%.
Compound `CC(=O)c1cc(-c2ccc3ccccc3c2)c(=O)n2c1CCC2` has an inhibition of -1.52%.
Compound `CC1CCCN(CC(O)COc2ccc3c(c2)OCO3)C1` (stereo not drawn) has an inhibition of 0.13%.
With `O=C(c1ccncc1)N1CC[C@H]2[C@H](CCCN2Cc2ccc(F)cc2)C1` the inhibition was -0.35%.
With `O=C(NCc1cccs1)C1CCN(S(=O)(=O)c2ccccc2[N+](=O)[O-])CC1` the inhibition was 0.71%.
In the case of `Cc1nc2cc(NC(=O)Nc3cccc(F)c3)ccc2n1C`, the inhibition is reported as 5.18% (active).
For `Cc1ccc(NC(=S)Nc2ncccc2C)c(C)c1`, the inhibition was 4.16% (active).
With `CNC(=O)c1[nH]cnc1C(=O)N[C@@H](CC(C)C)C(=O)OC(C)(C)C` the inhibition was -0.49%.
For `COc1ccc(-c2ccc(CN3C(C(C)C)C(=O)N(Cc4cn(CC5CCCCC5)nn4)CCS3(=O)=O)cc2)cn1` (stereo not drawn), the inhibition was -0.19%.
Compound `O=C(NCCc1csc(-c2ccccc2)n1)c1ccccc1F` has an inhibition of -1.18%.
With `c1ccc(Cc2c(-c3ccco3)nc3c4ccccc4ccn23)cc1` the inhibition was 5.34% (active).
`COc1ccnc(NC(=S)N2CCN(c3ncc(C(F)(F)F)cc3Cl)CC2)c1` gave an inhibition of -0.4%.
Compound `CCN(CC)C(=O)CC[C@@H]1CC[C@]2(CCCN(S(=O)(=O)C3CCCCC3)C2)O1` has an inhibition of -1.81%.
`O=C(Oc1ccc(-c2nnco2)cc1)c1ccc(F)c(S(=O)(=O)N2CCOCC2)c1` showed an inhibition of -0.14%.
In the case of `C=CCN1[C@@H](Cc2ccccc2)COc2cccc(N3CCSCC3)c2S1(=O)=O`, the inhibition is reported as 0.68%.
`COc1ccc(CN2C[C@H]3CON(C)[C@H]3C[C@H]2c2ccc(-c3cccc(F)c3)cc2)cc1` showed an inhibition of -0.47%.
With `CSc1ccc(C=Nn2c(-c3ccc(F)cc3)n[nH]c2=S)cc1` the inhibition was -1.55%.
`Cc1cc(NS(=O)(=O)c2ccc(NC(=O)CSc3nnc(-c4ccc(C(C)(C)C)cc4)n3Cc3ccco3)cc2)nc(C)n1` showed an inhibition of 0.36%.
For `CCOC(=O)C(=O)N(Cc1ccccc1)c1ccccc1C(=O)Nc1cc(OC)ccc1OC`, the inhibition was -0.54%.
With `CC(OC(=O)CCCOc1ccccc1)C(=O)Nc1ccc(Cl)cn1` (stereo not drawn) the inhibition was 3.13%.
In the case of `CC(=O)N1CCc2cc(S(=O)(=O)NCCC(=O)N3CCCC3)ccc21`, the inhibition is reported as -1.5%.
Work on `COC(=O)[C@]12C[C@H](CC(=O)NCC34CC5CC(CC(C5)C3)C4)C(=O)N(Cc3ccc(Cl)cc3Cl)C1=C[C@H](COCc1ccccc1)O[C@@H]2C` yielded an inhibition of -0.93%.
`CCC(C)[C@@H](C(=O)OC)N(CCc1cn(Cc2ccccc2)nn1)S(=O)(=O)c1ccccc1Br` (stereo partly drawn) gave an inhibition of -0.61%.
Compound `CC(C)(C)NS(=O)(=O)NC(=O)C1=C(N2CCCC2)COC1=O` has an inhibition of 0.57%.
Work on `Clc1ccc(Nc2ccc3ccccc3n2)cc1` yielded an inhibition of 2.89%.
With `C=CCN1C(=O)[C@H](CC(=O)N2CCN(C(=O)OCC)CC2)[C@@]2(C(=O)OCC)CCCC=C12` the inhibition was -0.21%.
`Cc1cc(C)nc(NC(=O)/C=C/c2ccc(Cl)cc2)n1` gave an inhibition of 0.12%.
In the case of `C/C(Cc1ccccc1)=N\NC(=O)CNC(=O)c1ccc2c(c1)OCCO2`, the inhibition is reported as 0.38%.

From PubChem BioAssay AID652010 (The Scripps Research Institute Molecular Screening Center, 2013)
